Compound activity: PubChem BioAssay, Broad Institute
This is one part of a sample in which hits are shown more often than they occur.
STK33 inh: blocks human STK33 kinase activity | ADP-Glo luminescence, MBP substrate | Q9BYT3 | AID 2322 | 27,000 tested, 0.44% active | inhibition, % at 12.5 µM; in the data active means inhibition above about 20%
Target sequence (Q9BYT3 whole entry, looked up): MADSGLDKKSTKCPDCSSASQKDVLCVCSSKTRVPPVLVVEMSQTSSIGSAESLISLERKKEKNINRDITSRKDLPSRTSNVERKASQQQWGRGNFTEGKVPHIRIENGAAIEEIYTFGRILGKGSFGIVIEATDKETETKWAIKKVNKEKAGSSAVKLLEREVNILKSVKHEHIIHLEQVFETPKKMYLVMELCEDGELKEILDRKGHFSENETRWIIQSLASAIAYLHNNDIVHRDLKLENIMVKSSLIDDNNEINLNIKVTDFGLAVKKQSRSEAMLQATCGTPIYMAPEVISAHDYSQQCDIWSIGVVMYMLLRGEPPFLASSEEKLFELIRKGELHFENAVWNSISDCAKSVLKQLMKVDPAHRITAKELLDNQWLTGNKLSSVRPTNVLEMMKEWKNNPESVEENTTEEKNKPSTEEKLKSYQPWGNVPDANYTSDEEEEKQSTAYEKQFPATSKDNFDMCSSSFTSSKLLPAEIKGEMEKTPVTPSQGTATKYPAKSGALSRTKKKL
NOMO-1 viab: STK33 inhibitor candidate reducing NOMO-1 cell viability | NOMO-1 AML viability, CellTiter-Glo luminescence, 72 h | inhibition, % (concentration not given with the values) | 37,000 tested, 7.5% active; in the data active means inhibition above about 80%
PD-1 reversal: activators reversing PD-1 mediated T-cell inhibition; 29,000 tested, under 10 active; primary human CD4 T cells, PD-L1 beads, CellTiter-Glo 96 h; AID 2316; activation, % (concentration not given with the values); call rule not given here
Numbers stand for hits; 0 = inactive; - = no result shown; ! = a repeat was not active.

SMILES	STK33 inh	NOMO-1 viab	PD-1 reversal
CCc1cc(C(c2ccc(Cl)cc2)N2CCN(CCO)CC2)c(NC(=O)c2ccccc2)s1 (stereo not given)	-	116.8	0
COc1ccc(NC(=O)N(C)C[C@@H]2Oc3ccc(NS(=O)(=O)c4ccc(OC)cc4)cc3C(=O)N([C@@H](C)CO)C[C@@H]2C)cc1	0	0	0
C[C@H]1CN([C@@H](C)CO)C(=O)c2cccc(NC(=O)c3ccncc3)c2O[C@H]1CN(C)Cc1ccc(Oc2ccccc2)cc1	-	0	-
C[C@H](CO)N1C[C@H](C)[C@@H](CN(C)S(=O)(=O)c2ccc(Cl)cc2)Oc2c(NS(=O)(=O)c3ccc(F)cc3)cccc2C1=O	-	0	0
Cc1cc(C)n(-c2nc3ccc([N+](=O)[O-])cc3nc2-n2nc(C)cc2C)n1	0	0	0
COC(=O)CCSc1ncnc2c1sc1nc(N3CCOCC3)c3c(c12)CCCC3	0	0	0
C[C@H]1CN([C@@H](C)CO)C(=O)c2cccc(NC(=O)C3CCCCC3)c2O[C@@H]1CN(C)C(=O)Nc1cccc2ccccc12	-	0	-
C[C@@H]1CN([C@@H](C)CO)C(=O)c2cc(NC(=O)Nc3ccc(C(F)(F)F)cc3)ccc2O[C@H]1CN(C)Cc1ccc(C(=O)Nc2ccccc2N)cc1	-	0	0
COC(=O)c1cc(C)nc(Sc2ccccc2NC(=O)Nc2ccc(Cl)cc2)n1	0	109	0
CCOc1ccc2nc(SCC(=O)Nc3cccc(C(F)(F)F)c3)sc2c1	0	0	-
CCOc1ccccc1-c1nnc(SCC(=O)Nc2ccc(I)cc2)o1	0	119.3	0
C[C@H](CO)N1C[C@H](C)[C@@H](CN(C)Cc2ccc3c(c2)OCO3)Oc2c(NC(=O)Nc3ccc4c(c3)OCO4)cccc2C1=O	-	0	0
C[C@@H]1CN([C@H](C)CO)C(=O)c2cccc(NC(=O)CCCCCC(=O)Nc3ccccc3N)c2O[C@H]1CN(C)S(=O)(=O)c1ccc(Cl)cc1	-	121	0
CC(=O)NCCCN(CCCCN(CCCNC(=O)/C=C/c1ccc(O)cc1)C(C)=O)C(=O)/C=C/c1ccc(O)cc1	40	0	0
COC(=O)C1=C(C)NC(C)=C(C(=O)OC)C1c1ccc(C(C)C)cc1	-	110	0
C[C@@H]1CN([C@H](C)CO)C(=O)c2cccc(NC(=O)C3CCOCC3)c2O[C@H]1CN(C)C	-	0	0
C[C@H](CO)N1C[C@H](C)[C@@H](CN(C)S(=O)(=O)c2ccccc2)Oc2c(NC(=O)CCCCCC(=O)Nc3ccccc3N)cccc2C1=O	-	0	0
O=C(/C=C/c1ccc(O)cc1)NCCc1ccc(O)cc1	0	0	0
O=c1cc(-c2ccc(O)cc2)oc2cc(O)cc(O)c12	54	0	0
C=CCN1C(=O)/C(=C/c2cc(C)n(CCOC)c2C)C(=O)NC1=S	-	0	0
C[C@@H]1O[C@@H](O[C@@H]2[C@@H](O)[C@H](O)[C@@H](CO)O[C@H]2c2c(O)cc(O)c3c(=O)cc(-c4ccc(O)cc4)oc23)[C@H](O)[C@H](O)[C@H]1O	0	-	-
C[C@@H]1CN([C@H](C)CO)C(=O)Cc2cc(NC(=O)Nc3ccc(F)cc3)ccc2O[C@@H]1CN(C)Cc1ccc(Cl)c(Cl)c1	0	114	0
CNc1cc(NC)c2ncnc3c2c1C(=O)c1ccccc1-3	-	0	0
COC(=O)c1cc(-c2ccccc2)sc1NC(=O)c1cc(-c2cccnc2)nc2ccccc12	0	0	-
COc1cc(NC(=O)COc2cc(C)cc(C)c2C)c(OC)cc1Cl	0	0	0
SMILES	STK33 inh	NOMO-1 viab	PD-1 reversal
COc1ccc(S(=O)(=O)N(C)C[C@@H]2Oc3c(NC(=O)CCCCCC(=O)Nc4ccccc4N)cccc3C(=O)N([C@@H](C)CO)C[C@@H]2C)cc1	-	0	0
NC(=O)c1c(NC(=O)C2CC(=O)OC23CCCCC3)sc2c1CCCCC2 (stereo not given)	0	0	-
Cc1noc(C)c1S(=O)(=O)Nc1cccc2c1O[C@@H](CN(C)Cc1ccc(C(=O)O)cc1)[C@@H](C)CN([C@@H](C)CO)C2=O	-	0	0
C[C@H]1CN([C@@H](C)CO)C(=O)c2cccc(NC(=O)Nc3ccc(F)cc3)c2O[C@@H]1CN(C)Cc1ccc2c(c1)OCO2	-	0	0
O=c1cc(-c2ccccc2)oc2cc(O)cc(O)c12	33	0	0
C[C@H](CO)N1C[C@H](C)[C@H](CN(C)S(=O)(=O)c2ccccc2F)OCc2cn(nn2)CCCC1=O	0	-	-
C=C(C)C(=O)O[C@H]1C[C@@]2(C)OC(=CC2=O)/C(COC(C)=O)=C\[C@H]2OC(=O)C(=C)C12 (stereo not given in full)	0	120	0
C[C@H]1CN([C@@H](C)CO)C(=O)c2cccc(NC(=O)c3nc4ccccc4s3)c2O[C@@H]1CN(C)Cc1ccc(Cl)c(Cl)c1	-	86	0
C[C@@H]1CCCCO[C@@H](CN(C)Cc2ccccc2)[C@@H](C)CN([C@H](C)CO)C(=O)c2cc(NC(=O)CCC(F)(F)F)ccc2O1	0	0	0
CC1=C(C(=O)OCC(C)C)C(c2ccc(Cl)cc2)NC(=O)N1C (stereo not given)	-	0	0
O=C(CCc1ccc(O)cc1)c1c(O)cc(O)cc1O	35.2	0	-
C[C@H](CO)N1C[C@H](C)[C@H](CN(C)Cc2ccc(Oc3ccccc3)cc2)Oc2c(NC(=O)C3CCCCC3)cccc2C1=O	-	109	0
